# HEK293 tox: cytotoxicity in counter-screen for GLP-1R inverse agonists | HEK293 cAMP-luciferase reporter cells, luminescence, 24 h | Potency, µM (highest dose often 38.3 µM), usual class: inhibitors | 0.13% of 410,000 active | AID 624418;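 note: loss of luciferase light is scored as toxicity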
#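 MLSMR compounds, 24 hr on cells at 37 deg C/5% CO2; luminescence after luciferase reagent (12 min RT). Inhibition counted as the undesired cytotoxic outcome.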
# GLP1R ag: activates the human GLP-1 receptor; HEK293 GLP-1R CRE-luciferase, luminescence, 4-6 h; cells express a hypersensitive GLP-1R form; AID 624172; P43220; Potency, µM (highest dose often 45.6 µM), usual class: activators; 0.007% of 380,000 active
# D3 ag: agonists of human D3 dopamine receptor; P35462; D3R DiscoveRx beta-arrestin cells, luminescence, 90 min; max activation, %; 0.58% of 410,000 active; in the data active = max activation above about 30%
#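 Agonist-mode cell screen: cells plated at 1500/well and incubated overnight at 37 °C, then exposed to library compounds for 90 min at 37 °C. Detection reagent was added for 30–60 min at room temperature, and luminescence was read.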
# GLP-1R inv ag: acts as inverse agonist at human GLP-1 receptor; 1.6% of 410,000 active; P43220; HEK293 GLP-1R CRE-luciferase, luminescence, 24 h; GLP-1R form is constitutively active; Potency, µM (highest dose often 38.3 µM), hits mostly inhibitors; note: nearly all actives have a fitted effect of over 55% in size
#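 Using stably transfected HEK293 (constitutively active GLP-1R, cAMP-luciferase reporter), compounds were incubated 24 hr and luciferase measured by luminescence.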
# ClpP mod: qHTS Assay for Activators of ClpP | 1.9% of 340,000 active | ATP-dependent Clp protease proteolytic subunit (Bacillus subtilis (strain 168)), P80244 | Potency, µM (top dose mostly 57.5 µM) | purified B. subtilis ClpP, FRET peptide cleavage, 20 min; active = well fitted falling curve with a large enough effect; inconclusive = small, poorly fitted or top-dose-only effect; inactive = no such curve, though single readings can be large or run the other way; note: the source files actives as falling curves though it sought activators and does not explain the sign; nearly all actives have a fitted effect of over 65% in size
#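 Purified B. subtilis ClpP, 10 microg/mL final in Tris/HCl pH8 with KCl, BSA, glycerol and Tween-20, cleaved an Abz/nitrotyrosine-quenched decapeptide. Fluorescence (ex 320, em 430) was read at 0 and 20 min at room temperature. Delta was normalized to 5.8 microM ADEP and DMSO/no-enzyme controls.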
# D3 antag: D3 dopamine receptor (human) antagonism | P35462 | D3R cells, DiscoveRx beta-arrestin luminescence, antagonist mode; stronger effect = lower value | max response, negative = inhibition, % | 2.5% of 360,000 active; in the data active = max response below about -50%; inconclusive = no clear call, values can overlap the other calls
#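 Cells expressing the human receptor were seeded at 1500 cells/well, incubated overnight at 37 degrees C in 5% CO2, then exposed to library compounds with dopamine controls for 90 minutes at 37 degrees C before luminescent detection.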
# A number is an active result; 0 = inactive; ? = inconclusive; - = no result given. Rows were chosen to be rich in hits. Some 5.7% of all compounds tested hit in one or more screens of this group. Unless noted, calls come from the whole dose curve; as a rule, active = well fitted curve in the direction sought with a large enough effect; inconclusive = small, poorly fitted or top-dose-only effect, or another doubt; inactive = no such curve, though single readings can be large; an effect the other way counts as inactive or inconclusive.
SMILES,HEK293 tox,GLP1R ag,D3 ag,GLP-1R inv ag,ClpP mod,D3 antag
O=C(CSCc1ccc(Cl)c(Cl)c1)Nc1c[nH]c(=O)[nH]c1=O,0,0,0,0,13µM,0
CCCc1c(C)nc2ccc(OC)cc2c1SCCC(=O)O,0,0,0,0,13µM,0
COc1ccccc1NC(=O)CSc1nnc(C2CCCCC2)n1-c1ccccc1,0,0,0,3.2µM,-,0
COc1ccc(NC(=O)CN(C)CC(=O)Nc2cccc(F)c2)cc1Cl,0,0,0,10µM,-,0
NS(=O)(=O)c1ccc(CCNc2nc3c(-c4cccc(F)c4)nnn3c3ccccc23)cc1,0,0,0,0,22µM,0
O=S(=O)(c1ccc(Br)cc1)N1CCCN(Cc2cccc(F)c2)CC1,0,0,0,?,0,0
Cc1c(C(=O)NCc2ccccc2)sc2nc3n(c(=O)c12)CCCCC3,0,-,0,0,0,-
Cc1cc(C)n(-c2nc(NCCCO)c3c4c(sc3n2)CCCC4)n1,?,0,0,?,18µM,0
O=C(Nc1ccc(/C=C/c2nc3ccccc3o2)cc1)c1c(F)cccc1F,0,0,0,?,?,0
O=C(c1ccco1)N1CCN(Cc2cccc3ccccc23)CC1,0,0,32,?,-,0
N#C/C(=C\c1ccc(O)c(O)c1)C(=O)NCCCc1ccccc1,0,0,0,?,0,-80.0
CN(C)CCNC(=O)c1cccc2nc3cccc(F)c3nc12,0,0,0,6.3µM,0,0
CCN1CCN(CCCNC(=O)Cn2c(-c3cccs3)cc3cc(F)ccc32)CC1,0,-,0,?,18µM,-
CC12CCC(c3nnc(SCc4ccc(Cl)cc4)nc31)C2(C)C (centres undefined),0,0,0,?,20µM,0
CCOC(=O)c1ccccc1NC(=O)c1cc2c(=O)oc3ccc(C)cc3c2s1,0,0,0,0,0,-
COCCCn1c(SCc2ccccc2)nc2cc(OC)c(OC)cc2c1=N,0,0,31,0,0,0
Cc1ccc2c(CN3CC(C)CC(C)C3)cc(=O)oc2c1 (centres undefined),0,0,0,?,0,0
COc1ccc(N(CC(=O)N2CCN(Cc3ccccc3)CC2)S(C)(=O)=O)c(OC)c1,0,0,0,0,0,0
COc1ccc(S(=O)(=O)N2CCCCCC2)cc1C(=O)N(C)Cc1ccc(C(C)(C)C)cc1,0,0,0,5.6µM,-,0
C=CCn1c(SCCC)nc2ccccc2c1=O,-,-,-,-,0,-
Cc1cccc(C)c1NC(=O)C(C)n1c(-c2ccc(=O)[nH]c2)nc2ccccc21 (centres undefined),0,-,0,0,0,0
COC(=O)[C@@]12C[C@@H](CC(=O)NCc3cccs3)C(=O)N(Cc3ccco3)C1=CCC(C)(C)C2,0,-,0,?,0,0
CCO[C@H]1OC(C(=O)NCc2ccccc2)=C[C@@H](c2ccc(C(F)(F)F)cc2)[C@@H]1CCCO,0,0,0,10µM,0,0
Cc1ccc(C(=O)Nc2ccccc2C(=O)O)cc1S(=O)(=O)Nc1ccc(Br)cc1,0,0,33.7,0,0,0
O=C(Nc1ccc(OCc2cc(=O)n3c4c(sc3n2)CCCC4)cc1)c1ccc(F)cc1,0,0,0,0,0,-
SMILES,HEK293 tox,GLP1R ag,D3 ag,GLP-1R inv ag,ClpP mod,D3 antag
O=C(O)c1cccc(Nc2ccc([N+](=O)[O-])c3nonc23)c1,?,0,0,0,-,-57.4
CCNC(=O)c1cc2c(=O)n3cccc(C)c3nc2n(Cc2ccc(C)cc2)c1=N,0,0,0,0,4.47µM,0
COc1cccc2sc3ccc(C#Cc4ccc(N)cc4)cc3c(=O)c12,0,0,0,0,0,0
COc1ccc(S(=O)(=O)NC(CC(=O)NC2CCCC2)c2ccco2)cc1 (centres undefined),0,0,0,0,0,0
COc1ccc(N2CCN(C(CNC(=O)CC(C)C)c3ccc4c(c3)OCO4)CC2)cc1 (centres undefined),0,-,0,0,0,-
COc1ccccc1NC(=O)CC(c1ccc(OC(C)C)cc1)c1ccccc1OC (centres undefined),0,0,47,11µM,0,0
CCn1cc(S(=O)(=O)c2ccccc2)c(=O)c2cc(F)c(N3CCCC3)cc21,0,-,0,0,25µM,-
COC(=O)[C@@]12C[C@@H](CC(=O)N3CCN(C(=O)C4CC4)CC3)C(=O)N(CCc3ccc(OC)c(OC)c3)C1=CCC(C)(C)C2,0,-,0,0,0,0
COc1cccc(NC(=O)CN(C)C(=O)c2cc(-c3ccco3)nc3ccccc23)c1,0,0,0,0,-,0
CC[N+]1(C)CCC(O)(/C=C/c2ccccc2)C(C(=O)/C=C/c2ccccc2)C1 (centres undefined),?,0,0,10µM,0,0
CC(=O)OCC(=O)[C@@]12N=C(C)O[C@@H]1C[C@H]1[C@@H]3CCC4=CC(=O)C=C[C@]4(C)[C@H]3[C@@H](O)C[C@@]12C,-,-,0,-,-,-
COc1cccc(CC(NC(C)=O)C(=O)NC2CCN(c3nc(C)cc(C)c3C#N)CC2)c1 (centres undefined),0,0,0,0,?,0
O=C(Nc1ccccc1)N1CCC(c2ccccc2)C1 (centres undefined),0,0,0,0,0,0
Cc1cccc(C)c1C(O)c1ncc(-c2cccc3ccccc23)[nH]1 (centres undefined),0,0,0,?,0,-75.7
O=C(CCN1CCN(c2ccc(Cl)cc2)CC1)Nc1ccccc1F,0,0,0,?,0,0
O=C(c1cnn2ccccc12)N(Cc1ccco1)C1CCCC1,?,0,0,3.55µM,0,0
CCn1c(C)cc2c(c1=O)C(c1ccncc1)C(C#N)=C(N)O2 (centres undefined),0,0,0,0,0,0
CCOc1ccc(CCNCc2c(C(=O)O)c(C)n(Cc3ccccc3F)c2C)cc1,0,-,0,0,0,-
CCOc1ccccc1C1CC(=O)Nc2c1c(=O)n(C)c1ncnn21 (centres undefined),0,0,0,0,0,-
COC(=O)c1ccccc1NC(=S)NC(NC(=O)c1ccco1)C(Cl)(Cl)Cl (centres undefined),0,0,0,0,0,0
COc1ccc2[nH]c3c(=O)n(CCCCC(=O)NCCN4CCCC4)c(=S)[nH]c3c2c1,0,0,0,0,0,-95.6
CCC(=O)N1CCN(c2ccccc2NC(=O)Cc2ccc(Cl)cc2)CC1,0,0,0,0,0,-74

# Assay outcomes deposited in PubChem BioAssay by National Center for Advancing Translational Sciences (NCATS).
